# From PubChem BioAssay
# Most compounds without a hit are left out; they make up all but 7.4% or so of the library.
# Rab9 promoter act = qHTS Assay for Rab9 Promoter Activators | Huh7 Rab9 promoter-luciferase reporter, luminescence, 24 h | Potency, µM (doses to about 9.22 µM), for inactives: at the top dose activation, negative = inhibition, actives largely listed as activators | 2.8% of 320,000 active | AID 485297, 2010; note: % of control where 0% means no effect; nearly all actives have a fitted effect of over 60% in size
#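 Measured in stably transfected Huh7 cells bearing a Rab9 promoter–luciferase construct: 24 h compound treatment at 37 °C, followed by luminescence detection.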
# p53 reactivation = qHTS assay for re-activators of p53 using a Luc reporter. H1299 p53-A138V BP100-luciferase reporter, luminescence, 24 h. Potency, µM (doses to about 92.2 µM), for inactives: top-dose activity change, positive = activation, hits mostly activators. 0.063% of 320,000 active; note: % of control where 0% means no effect; nearly all actives have a fitted effect of over 45% in size
#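 p53-null H1299 cells stably carrying temperature-sensitive p53-A138V and a BP100-luciferase reporter were pinned with compounds (4-point, 1:5 series) and held 24 hrs at 37 deg C. Luminescence was read 10 min after detection reagent.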
# SMN2 splice up = qHTS Assay for Enhancers of SMN2 Splice Variant Expression; HEK293 SMN2-luciferase splicing reporter, luminescence, 30-36 h; Potency, µM (titrated, usually from 46.1 µM), without a hit: at the top dose activity change, positive = activation, usual class: activators; 2.8% of 210,000 active; AID 1458, 2008; note: % of control where 0% means no effect; nearly all actives have a fitted effect of over 55% in size
#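 qHTS luciferase splicing reporter: luminescence rises when SMN2 exon 7 is included in transfected HEK293 cells. Compound exposure lasted 30-36 h at 37C, with 4.5 mM final sodium butyrate as control, followed by a ONE-Glo read.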
# NPC1 promoter act = qHTS Assay for NPC1 Promoter Activators; Huh7 NPC1 promoter luciferase reporter, 24 h; Potency, µM (series often up to 9.22 µM), inactives show top-dose activation, most hits filed as activators; 2.4% of 320,000 active; AID 485313, 2010; note: % of control where 0% means no effect; nearly all actives have a fitted effect of over 60% in size
#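 Cells: Huh7 expressing luciferase under the NPC1 promoter, 1500/well. Seeded 2 h, compound added, incubated 24 h at 37 °C. Luciferase reagent, 10 min ambient, then luminescence.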
# ELG1 genotox = qHTS screen for small molecules that induce genotoxicity in human embryonic kidney (HEK293T) cells expressing luciferase-tagged ELG1. HEK293T ELG1-luciferase reporter, luminescence, 16 h. Potency, µM (titrated, usually from 46 µM), for the others: at the highest dose activity change, positive = activation, hits mostly activators. 1.3% of 330,000 active; note: % of control where 0% means no effect; nearly all actives have a fitted effect of over 60% in size
#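 16 hr compound incubation (37 °C, 5% CO2) of HEK293T cells carrying luciferase-tagged ELG1; luciferase then measured by ONE-Glo luminescence after 30 min at RT.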
# FLuc counter = qHTS profiling assay for firefly luciferase inhibitor/activator using purifed enzyme and Km concentrations of substrates (counterscreen for miR-21 project) | 6.9% of 360,000 active | Potency, µM (titrated, usually from 57.5 µM), without a hit: top-dose activity change, negative = inhibition, usual class: inhibitors | AID 588342, 2011 | purified FLuc, Km substrates, luminescence inhibition | Luciferin 4-monooxygenase (Photinus pyralis), P08659;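 note: plate controls were vehicle for no effect and reference inhibitor for full effect; nearly all actives have a fitted effect of over 55% in size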
# Target sequence (P08659 whole entry, looked up): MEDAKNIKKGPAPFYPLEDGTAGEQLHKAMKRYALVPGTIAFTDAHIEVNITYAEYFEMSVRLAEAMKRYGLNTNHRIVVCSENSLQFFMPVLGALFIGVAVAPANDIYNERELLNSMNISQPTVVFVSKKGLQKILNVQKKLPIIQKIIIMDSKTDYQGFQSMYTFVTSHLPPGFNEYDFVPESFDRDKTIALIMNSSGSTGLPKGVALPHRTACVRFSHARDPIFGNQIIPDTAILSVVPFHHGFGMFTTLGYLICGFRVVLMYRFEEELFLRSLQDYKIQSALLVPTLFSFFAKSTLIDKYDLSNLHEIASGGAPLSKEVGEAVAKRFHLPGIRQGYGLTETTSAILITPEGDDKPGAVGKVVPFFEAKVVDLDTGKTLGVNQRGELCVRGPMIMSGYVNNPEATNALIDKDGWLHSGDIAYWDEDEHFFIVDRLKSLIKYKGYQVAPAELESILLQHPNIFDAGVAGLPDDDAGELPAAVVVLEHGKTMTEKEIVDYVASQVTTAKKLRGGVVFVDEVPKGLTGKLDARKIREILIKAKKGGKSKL
#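 Purified P. pyralis luciferase, 10 nM final, with Km-level 10 uM D-luciferin and 10 uM ATP in 50 mM Tris acetate pH 7.5, 10 mM Mg acetate, 0.01% Tween-20, 0.05% BSA; 6-point qHTS titration about 60 µM downward; luminescence read.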
# Starred values were filed as active, the others as inactive; ? = inconclusive; . = not tested or not shown. Calls come from the whole dose curve; as a rule, active = well fitted curve in the direction sought with a large enough effect; inconclusive = small, poorly fitted or top-dose-only effect, or another doubt; inactive = no such curve, though single readings can be large; an effect the other way counts as inactive or inconclusive. Potency is the fitted concentration of half-maximal effect.
SMILES,Rab9 promoter act,p53 reactivation,SMN2 splice up,NPC1 promoter act,ELG1 genotox,FLuc counter
O=S(=O)(c1ccc(OCc2nc3ccccc3s2)c(Cl)c1)N1CCOCC1,?,?,19%,?,9.2µM*,-19%
Cc1cccc(-c2nc(SCC(=O)Nc3ccc4c(c3)OCO4)c(-c3ccccc3)[nH]2)c1,.,.,-49%,.,.,?
COC(=O)c1ccc(C(NC(=O)OCc2ccccc2)/C(C)=C/[C@@H](C)C(=O)NCc2cc(F)cc(F)c2)cc1 (some centres undefined),.,.,-8%,.,.,.
Cn1c(=O)oc2cc(S(=O)(=O)N3CCC(C(=O)N4CCN(c5ccc(Cl)cc5)CC4)CC3)ccc21,.,.,-36%,.,.,-6%
COc1ccc(CNC(=O)CN(C(=O)c2snc(C(N)=O)c2N)c2ccccc2F)cc1,-4%,-9%,.,0%,-3%,3%
CCOC(=O)Cn1c(=O)n(C2CCCCC2)c2nc(-c3ccccc3Cl)nc(C(N)=O)c21,.,.,.,.,.,-5%
Clc1ccc(N/N=C/c2ccncc2)cc1Cl,?,20%,13µM*,?,?,?
COc1ccc(-c2noc(N(C)CC(=O)Nc3cccc(C(F)(F)F)c3)n2)cc1,22%,25%,9%,?,2%,8.5µM*
COc1ccc(-c2ccc(CNCCCSc3nnnn3C)o2)cc1Cl,.,.,.,.,.,-1%
Cc1ccc(/C=N/NC(=S)N2CCOCC2)cc1,5%,?,34%,12%,?,15µM*
CCc1nnc(NC(=O)C2COc3ccccc3O2)s1 (centres undefined),2.8µM*,?,11µM*,3.2µM*,?,12µM*
COc1ccccc1NC(=O)COc1ccc2ccccc2c1,1%,-17%,.,2%,2%,15µM*
Cc1oc(C(=O)O)cc1COc1ccc2c3c(c(=O)oc2c1C)CCCC3,11%,-4%,5%,9%,2%,-4%
CCCN1CCN(CCNC(=O)Nc2ccccc2OCC)CC1,.,.,2%,.,.,-1%
O=C(Cc1ccc(Cl)c(Cl)c1)OCCN1CCCC1,.,.,-22%,.,.,.
Cc1ccc(-n2ncc3c(NCCCc4ccccc4)ncnc32)cc1C,.,.,.,.,.,-10%
CC1Sc2ccc(C(=O)Nc3ccc(S(=O)(=O)N(C)C)cc3)cc2NC1=O (centres undefined),-7%,-10%,.,-1%,-20%,-7%
COC(C(=O)Nc1ccc(C(N)=O)cc1)c1ccccc1 (centres undefined),-8%,2%,16µM*,1%,-2%,4%
C(=N\Nc1nncc2ccccc12)/c1ccccc1,1.4µM*,?,.,1.1µM*,?,0.54µM*
CCOC(=O)C1CCCN(c2ncnc3c2cnn3-c2cccc(C)c2)C1 (centres undefined),28%,13%,17%,24%,?,24µM*
CCOc1ccc2oc(C(=O)NCC3CCCO3)c(C)c2c1 (centres undefined),2.8µM*,?,.,?,?,15µM*
O=C(NCCc1nc2ccccc2[nH]1)Nc1ccccc1,2%,2%,-12%,4%,0%,0%
COc1ccc(C2(C(=O)c3ccccc3)C(=O)c3ccccc3C2=O)cc1,?,16%,.,2µM*,?,4.8µM*
Nc1ncnc2nc(Cl)[nH]c12,.,.,2%,.,.,.
COC(=O)c1c(C)[nH]c(C=O)c1-c1ccccc1,?,17%,.,27%,?,13µM*
SMILES,Rab9 promoter act,p53 reactivation,SMN2 splice up,NPC1 promoter act,ELG1 genotox,FLuc counter
CC(=O)Nc1ccc2nc(-c3ccncc3)[nH]c2c1,0%,-1%,8%,4%,13%,-19%
C=CCn1c(-c2cccc(OC)c2)nc2nc3ccccc3nc21,-1%,2%,-10%,-1%,-9%,15µM*
O=C(CN1C(=O)S/C(=C\c2ccccc2)C1=O)NCCCn1ccnc1,0%,7%,.,-4%,-2%,-13%
c1ccc2sc(NN=C3CCCCCC3)nc2c1,0.22µM*,5%,4.5µM*,0.35µM*,0.46µM*,0.34µM*
NC(=O)C1=NOC(CNc2ncc(C(F)(F)F)cc2Cl)C1 (centres undefined),?,8%,9%,21%,23µM*,?
CCOc1ccc(/C=C/C(=O)NCc2ccccc2)cc1,-2%,9%,6%,2%,8%,15µM*
